# Hits are enriched below; roughly 21% of the tested compounds scored in any of these assays.
# Pf growth 48h = inhibits P. falciparum growth in the first generation, 48 h; P. falciparum luciferase growth in erythrocytes, 48 h; Potency, µM (titrated, usually from 28.7 µM), for inactives: top-dose activity change, negative = inhibition, most hits filed as inhibitors; 310,000 compounds, 5.9% hits; also: potency is read from the fitted curve at half-maximal effect; % is scaled to controls: 0 for no effect and ±100 for the full control effect
#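 A one-generation exposure of luciferase-tagged malaria parasites in RPMI 1640/Albumax erythrocyte culture, 37 C and 5% CO2. Inhibition is inferred from decreased luminescence after adding detection reagent.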
# Pf growth 96h = inhibits malaria parasite growth, 96 h; Potency, µM (doses to about 28.7 µM), without a hit: top-dose activity change, negative = inhibition, actives largely listed as inhibitors; P. falciparum luciferase reporter growth, 96 h; 320,000 compounds, 6.9% hits; also: potency is read from the fitted curve at half-maximal effect; % is scaled to controls: 0 for no effect and ±100 for the full control effect
#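 Luminescence readout: decreased luciferase signal marks inhibited growth of reporter-expressing P. falciparum in infected red cells (2% hematocrit, 0.05% parasitemia final), exposed to compound two generations (96 h, 37 C, 5% CO2).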
# AMA1 RON2 block = disrupts binding of P. falciparum AMA1 to RON2; AlphaScreen AMA1-biotinylated RON2 peptide binding; Potency, µM (highest dose often 58.2 µM), inactives show at the highest dose activity change, negative = inhibition, most hits filed as inhibitors; 360,000 compounds, 0.2% hits; AID 720542;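 also: potency is read from the fitted curve at half-maximal effect; 0% = vehicle wells and -100% = peptide control; nearly all actives have a fitted effect of over 45% in size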
#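 AMA1 (3D7) with his tag at 25 nM final met compounds first, then biotinylated RON2 peptide at 25 nM; detection used donor plus acceptor beads, 10 µg/mL apiece, read by AlphaScreen after 30 min at room temperature.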
# CHX counter = affects cycloheximide protein synthesis inhibition readout, counter-screen | 300,000 compounds, 12% hits | cell reporter, cycloheximide protein synthesis inhibition counterscreen | max response, %; in the data active = max response mostly above about 13%, no sharp cut-off; inactive = mostly below about 14%; also: read at 38.3 µM for the half of the compounds with a filed dose; 0% is about no effect
# HCV inh = HCV inhibition. 340,000 compounds, 3.4% hits. Potency, µM (series often up to 41.8 µM), for the others: at the highest dose activity change, negative = inhibition, hits mostly inhibitors. AID 651820. Huh7.5.1 HCVcc-Cre infection, luciferase reporter, 44 h; also: potency is read from the fitted curve at half-maximal effect; % is scaled to controls: 0 for no effect and ±100 for the full control effect
#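 After 44 h co-culture of compound, cells and HCVcc-Cre (~0.5 moi), substrate is added for 15 min at room temperature and luciferase measured over 15 sec. Cells were seeded at 1,000/well and pre-cultured 4 h.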
# Shiga inhibitor = Shiga toxin inhibition; 290,000 compounds, 9.2% hits; AID 2315; Vero cells, Shiga toxin protein synthesis inhibition reporter; inhibition, % at 38.7 µM; in the data active = inhibition mostly above about 28%, no sharp cut-off; inactive = mostly below about 43%; also: 0% is about no effect
# Starred values were filed as active, the others as inactive; ? = inconclusive; · = no result shown; + = active, no number; [ ] = remark or other dose. Unless noted, calls follow the shape of the dose curve; as a rule, active = well fitted curve in the direction sought with a large enough effect; inconclusive = small, poorly fitted or top-dose-only effect, or another doubt; inactive = no such curve, though single readings can be large; an effect the other way counts as inactive or inconclusive.
SMILES,Pf growth 48h,Pf growth 96h,AMA1 RON2 block,CHX counter,HCV inh,Shiga inhibitor
COc1cccc(CN2CCN(CCCc3ccccc3)C(CCO)C2)c1O (stereo not drawn),-25%,7.4µM*,14%,-2,-1%,-5
CCCOC(=O)c1ccc(NC(=O)Cc2cccs2)cc1,13%,9%,13%,35*,10%,51*
Nc1ccc(-c2cc(-c3cccc(N)c3)nc(-c3ccccc3)n2)cc1,13µM*,2.1µM*,20%,-5,23%,-17
Cc1ccc(CN2C(=O)CCC2C(=O)NCc2ccc(F)cc2)cc1 (stereo not drawn),40%,52%,-8%,-4,-7%,-17
Cc1ccc(S(=O)(=O)Nc2ccc(S(=O)(=O)Nc3cc(C)nc(C)n3)cc2)cc1,-4%,33%,-4%,7,13%,36
O=C(O)c1ccc(N/N=C/c2cccc3nccnc23)cc1,153%,134%,-11%,27*,-9%,45*
CCOC(=O)N/N=C/c1ccc(N2CCOCC2)s1,2.6µM*,38%,-10%[11.6 µM],10,1%,19
Cc1nc(NCCCN2CCOCC2)c2cnn(-c3ccccc3)c2n1,·,·,-7%,·,-10%,·
CC(C)C(OC(=O)c1ccccc1)c1nccc2ccccc12 (stereo not drawn),-1%,32%,-3%,49*,?,86*
COc1ccccc1C(=O)N/C(=C/c1ccc2c(c1)OCO2)C(=O)Nc1ccc(C(=O)O)cc1,?,-14%,-12%,-4,-6%,-5
CC(C)C[C@H]1CN(CCCC[C@@H]2CNC(=O)C(=O)N2CC2CCCCC2)C(=O)C(=O)N1CC1CCCCC1,·,·,1%,·,·,·
COCCCN(CC(=O)O)S(=O)(=O)c1cccc(Cl)c1,5%,16%,-11%,-1,21%,-14
CC(C)(C)C(=O)NC(=S)Nc1sc2c(c1C(N)=O)CCC2,49%,?,31%,22*,-6%,23
COc1cc(C(=O)Nc2nnc(SCC(=O)NCC3CCCO3)s2)cc(OC)c1OC (stereo not drawn),-11%,?,7%,2,3%,24
Cc1ccc2c(c1)CO[C@]21O[C@H](CCO)C[C@H](O)[C@H]1O,·,·,-1%,·,·,·
CCCCCCCCN1C(=O)[C@H](CC(=O)NCCC(C)C)C[C@@]2(C(=O)OC)CCCCC=C12,·,·,2%,·,·,·
O=C(O)CCNC(=O)c1ccc(NC(=O)Cc2ccc(Cl)cc2)cc1,-8%,?,-15%,-7,-3%,7
COC(=O)C1=C(C)NC(=S)NC1c1ccc(-c2cc(Cl)ccc2Cl)o1 (stereo not drawn),12µM*,?,21%,1,?,12
CC(C)(C)NNC(=S)Nc1cccc(F)c1,10µM*,8.3µM*,35%,2,?,3
CCn1ncc(Br)c1C(=O)Nc1cc(C(=O)OC)ccc1C(=O)OC,35%,?,-3%,15*,-1%,37*
C/C(O)=C(/N=O)C(=O)Nc1ccccc1,1%,12µM*,-2%,9,18%,-10
CC(=O)c1cccc(N2C(=O)CC(N3CCN(S(=O)(=O)c4ccc(Cl)cc4)CC3)C2=O)c1 (stereo not drawn),1%,23%,5%,·,-2%,·
Cc1nc(NC(=S)NC(=O)c2ccco2)sc1C(=O)N(C)C,21%,6%,34%,32*,14%,57
CC(C)[C@H](NC(N)=O)C(=O)Nc1cccc(S(=O)(=O)N2CCOCC2)c1,9%,-20%[1.15 µM],-6%,-5,25%,-7
CCOC(=O)c1cnc(-c2ccccc2)nc1C(F)(F)F,0%,-2%,59%,52*,27%,74*
SMILES,Pf growth 48h,Pf growth 96h,AMA1 RON2 block,CHX counter,HCV inh,Shiga inhibitor
O=C(COc1ccc(Cl)cc1[N+](=O)[O-])NC1CCCCC1,111%,-9%,-7%,24*,?,71*
CCOC(=O)N1CCN(C(=O)C2CCN(S(=O)(=O)CC)CC2)CC1,2%,1.7µM*,3%,-1,8%,-19
CC(C)N(Cc1ccccc1)C(=O)CN1C(=O)NC(Cc2ccccc2)(c2ccccc2)C1=O (stereo not drawn),?,12µM*,-4%,-3,-12%,-3
C#CCOCCOCCOCCNc1nc(N2CCN(C(=O)CCCCCCCCCCNC(=O)[C@@H](CCSC)n3cc(CCO)nn3)CC2)nc(N2CCN(C(=O)CCCCCCCCCCNC(=O)[C@H]([C@@H](C)CC)n3cc(CCCCN=C(N)N)nn3)CC2)n1,1.7µM*,0.41µM*,?,·,?,·
O=C(COC(=O)CCc1ccc(S(=O)(=O)N2CCOCC2)cc1)Nc1ccccc1OC(F)F,·,·,3%,·,0%,·
CCN(CC)C(=O)c1ccc(NC(=O)COc2ccccc2F)cc1,101%,255%,-1%,22*,3%,76*
CSc1ccc(/C=N/N2CCN(c3ccccc3)CC2)cc1,21%,34%[5.75 µM],12%,-1,13%,17
O=C(NCCCN1CCCCC1)c1ccc(CS(=O)c2ccc(F)cc2)o1 (stereo not drawn),27%,?,14%,-2,4%,-4
Cc1nc(CN(C)Cc2nc(Cc3ccccc3Cl)no2)cs1,1%,-1%,2%,2,10%,12
O=C(NCCCN1CCN(c2cccc(Cl)c2)CC1)c1nc(-c2ccncc2)no1,6.6µM*,5%,27%,-2,?,0
C=CCOc1ccc(CNn2c(C)n[nH]c2=S)cc1OC,32%,-10%,43%,28*,12%,55*
N/C(=N\OC(=O)COc1ccccc1)c1cccnc1,-17%,-9%,23%,2,15%,-18
C[C@@H](CO)NC(=O)c1ccc2c3n(nc2c1)-c1ccccc1CO3,139%,302%,4%,17*,-8%,8
CSc1ccccc1C(=O)NCCSc1ccccc1,19%,·,5%,29*,-1%,27
COc1ccccc1CCC(=O)Nc1cccc(S(=O)(=O)N2CCCC2)c1,?,?,8%,1,-28%,8
Cc1ncsc1C(=O)Nc1nc2c(s1)CCCC2,·,10%,5%,62*,-4%,106*
Cc1ccc(NC(=O)c2cc(Cl)ccc2[N+](=O)[O-])cc1C,-2%,14%,8%,12,?,12
O=C(Nc1ccc([N+](=O)[O-])cc1Cl)c1cccc([N+](=O)[O-])c1,·,·,-5%,·,·,·
Cc1ccc(OCCSc2nc3ccccc3n2CC(=O)O)cc1C,8%,12µM*,1%,-1,12%,-2
Cc1ccc(NC(=O)C(=O)c2ccc(C)cc2)cc1,268%,144%,-10%,57*,-2%,67
CC1(c2cc(F)ccc2F)NC(=O)N(CC(=O)Nc2cccc(S(=O)(=O)N3CCCC3)c2)C1=O (stereo not drawn),12µM*,?,-3%,·,2%,·
O=C1CCCCCC[C@@H](O)[C@H](O)C[C@H](c2ccccc2)O1,·,·,-2%,·,·,·
CCOc1ccccc1NC(=O)C1CCCN(c2c(CC)c(C)nc3ncnn23)C1 (stereo not drawn),10µM*,13%,7%,-5,13µM*,-5
CC1CCCCC1NC(=S)Nc1ccc(SC(F)F)cc1 (stereo not drawn),-77%,·,-8%,35*,11µM*,75*
CCc1ccc(CN(C)C(=O)c2cc(COc3c(F)cccc3F)on2)cc1,1%,?,10%,23,3%,42
CC1Cc2ccccc2N1C(=O)CSc1ccccc1 (stereo not drawn),-16%,?,6%,51*,?,98

# Screening data (PubChem BioAssay)
